PubChem BioAssay (EPA / NIEHS)
Active and inactive are the calls of the source. The calls were made as follows: active = hit-call score of the fitted dose curve at least 0.9, where 1 is the maximum; inactive = score below 0.9.

Key:
Settings in all cases: mRNA level, 48 h; actives raise or lower the signal
[1] = read-out: Fatty Acid-Binding Protein 1 (FABP1), FABP1 (gene 2168); assay: LTEA_HepaRG_FABP1: Life Technologies and Expression Analysis (LTEA) Assay for Fatty Acid-Binding Protein 1 (FABP1) using HepaRG (AID 2283494)
Method in brief: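 Differentiated human HepaRG cells were exposed in duplicate for 48 h in serum-free induction medium to 8-point half-log concentration series topping at 100 uM in 0.5% DMSO. FABP1 mRNA measured by TaqMan qRT-PCR, normalized to ACTB/GAPDH/POLR2A; bidirectional fit versus DMSO.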

[2] = read-out: Cytochrome P450 4A22 (Homo sapiens) (UniProt Q5TCH4); assay: LTEA_HepaRG_CYP4A22: Life Technologies and Expression Analysis (LTEA) Assay for Cytochrome P450 4A22 (CYP4A22) using HepaRG (AID 2283495)
Method in brief: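 Differentiated HepaRG cells in serum-free induction medium exposed 48 h in duplicate to eight half-log concentrations up to 100 uM in 0.5% DMSO. CYP4A22 mRNA quantified by TaqMan qRT-PCR, normalized to ACTB, GAPDH and POLR2A; bidirectional fit versus DMSO.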

[3] = read-out: Glutathione S-Transferase (GSTA2), GSTA2 (gene 2939); assay: LTEA_HepaRG_GSTA2: Life Technologies and Expression Analysis (LTEA) Assay for Glutathione S-Transferase (GSTA2) using HepaRG (AID 2283497)
Method in brief: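 Human HepaRG cells, plated 48 h, then exposed in serum-free induction medium for 48 h to eight half-log concentrations up to 100 uM in 0.5% DMSO, duplicate. GSTA2 mRNA by qRT-PCR, normalized to ACTB/GAPDH/POLR2A; bidirectional fit versus DMSO.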

[4] = read-out: Glutamate-cysteine ligase catalytic (GCLC), GCLC (gene 2729); assay: LTEA_HepaRG_GCLC: Life Technologies and Expression Analysis (LTEA) Assay for Glutamate-cysteine ligase catalytic (GCLC) using HepaRG (AID 2283498)
Method in brief: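 Differentiated human HepaRG cells, plated 48 h then switched to serum-free induction medium, were exposed in duplicate for 48 h to 8 half-log concentrations topping at 100 uM in 0.5% DMSO. GCLC mRNA was quantified by qRT-PCR against ACTB, GAPDH and POLR2A.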

[5] = read-out: growth arrest and DNA damage 45 (GADD45G), GADD45G (gene 10912); assay: LTEA_HepaRG_GADD45G: Life Technologies and Expression Analysis (LTEA) Assay for growth arrest and DNA damage 45 (GADD45G) using HepaRG (AID 2283499)
Method in brief: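 Differentiated human HepaRG cells, 48 h post-plating, exposed 48 h in serum-free induction medium to 8 half-log concentrations (top 100 uM, 0.5% DMSO) in duplicate. GADD45G mRNA measured by Fluidigm TaqMan qRT-PCR, normalized to ACTB, GAPDH, POLR2A; bidirectional fit versus DMSO.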

[6] = read-out: Glutamate-cysteine ligase regulatory (GCLM), GCLM (gene 2730); assay: LTEA_HepaRG_GCLM: Life Technologies and Expression Analysis (LTEA) Assay for Glutamate-cysteine ligase regulatory (GCLM) using HepaRG (AID 2283500)
Method in brief: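 Human liver HepaRG cultures receive test chemicals for 48 hours at up to 100 uM in 0.5% DMSO. GCLM expression is measured by qRT-PCR and analysed for increases or decreases against vehicle.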

[7] = read-out: Glutathione S-transferase M3 (GSTM3), GSTM3 (gene 2947); assay: LTEA_HepaRG_GSTM3: Life Technologies and Expression Analysis (LTEA) Assay for Glutathione S-transferase M3 (GSTM3) using HepaRG (AID 2283501)
Method in brief: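 Differentiated human HepaRG cells were exposed in duplicate for 48 h in serum-free induction medium, 8 points from 100 uM top in half-log steps, 0.5% DMSO. GSTM3 mRNA was measured by TaqMan qRT-PCR, normalized to ACTB, GAPDH and POLR2A; bidirectional fit versus DMSO.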

[8] = read-out: Heat shock 70 kDa protein 1 (HSPA1A), gene 3303; assay: LTEA_HepaRG_HSPA1A: Life Technologies and Expression Analysis (LTEA) Assay for Heat shock 70 kDa protein 1 (HSPA1A) using HepaRG (AID 2283502)
Method in brief: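 HSPA1A induction in human HepaRG liver cells is measured after 48 h of chemical treatment (100 uM maximum, 0.5% DMSO vehicle). Expression comes from qRT-PCR normalized to endogenous controls.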

[9] = read-out: Hypoxia-inducible factor 1-alpha (Homo sapiens) (UniProt Q16665); assay: LTEA_HepaRG_HIF1A: Life Technologies and Expression Analysis (LTEA) Assay for Hypoxia-inducible factor 1 (HIF1A) Trancription factor using HepaRG (AID 2283503)
Method in brief: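 HepaRG, 48 h exposure, 8-pt half-log series from 100 uM, 0.5% DMSO vehicle, duplicates. Readout: HIF1A transcript by qRT-PCR (Fluidigm array), housekeeping-normalised. Bidirectional curve fit vs DMSO baseline.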

[10] = read-out: 3-Hydroxy-3-Methylglutaryl-CoA Synthase 2 (HMGCS2), HMGCS2 (gene 3158); assay: LTEA_HepaRG_HMGCS2: Life Technologies and Expression Analysis (LTEA) Assay for 3-Hydroxy-3-Methylglutaryl-CoA Synthase 2 (HMGCS2) using HepaRG (AID 2283504)
Method in brief: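 Human HepaRG cells in serum-free induction medium were exposed in duplicate for 48 h to 8-point half-log series from 100 uM top in 0.5% DMSO. HMGCS2 mRNA measured by TaqMan qRT-PCR, normalised to ACTB, GAPDH, POLR2A; bidirectional fit versus DMSO.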

[11] = read-out: HGF (gene 3082); assay: LTEA_HepaRG_HGF: Life Technologies and Expression Analysis (LTEA) Assay for Hepatocyte Growth Facto (HGF) using HepaRG (AID 2283505)
Method in brief: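 Differentiated HepaRG cells in serum-free induction medium exposed 48 h in duplicate, 8 half-log concentrations from 100 uM in 0.5% DMSO. HGF mRNA by qRT-PCR, normalised to ACTB, GAPDH, POLR2A; bidirectional fitting.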

[12] = read-out: Insulin Like Growth Factor 1 (IGF1), IGF1 (gene 3479); assay: LTEA_HepaRG_IGF1: Life Technologies and Expression Analysis (LTEA) Assay for Insulin Like Growth Factor 1 (IGF1) using HepaRG (AID 2283506)
Method in brief: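 Using human HepaRG liver cells, IGF1 transcript induction or suppression is measured 48 h after dosing across eight concentrations capped at 100 uM. Values derive from bidirectional concentration-response fitting with DMSO as baseline.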

[13] = read-out: Insulin-like growth factor-binding protein 1 (IGFBP1), IGFBP1 (gene 3484); assay: LTEA_HepaRG_IGFBP1: Life Technologies and Expression Analysis (LTEA) Assay for Insulin-like growth factor-binding protein 1 (IGFBP1) using HepaRG (AID 2283508)
Method in brief: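 HepaRG cells, plated 48 h then switched to serum-free induction medium, exposed in duplicate for 48 h to 8-point half-log series from 100 uM in 0.5% DMSO. mRNA measured by qRT-PCR, normalized to ACTB/GAPDH/POLR2A; bidirectional fit versus DMSO.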

[14] = read-out: Interleukin 6 (IL6), IL6 (gene 3569); assay: LTEA_HepaRG_IL6: Life Technologies and Expression Analysis (LTEA) Assay for Interleukin 6 (IL6) using HepaRG (AID 2283509)
Method in brief: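 Differentiated human HepaRG cells, plated 48 h then switched to serum-free induction medium, were exposed in duplicate for 48 h to eight half-log concentrations up to 100 uM in 0.5% DMSO. IL6 mRNA measured by qRT-PCR, normalized to ACTB/GAPDH/POLR2A.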

[15] = read-out: Interleukin 6 Receptor (IL6R), IL6R (gene 3570); assay: LTEA_HepaRG_IL6R: Life Technologies and Expression Analysis (LTEA) Assay for Interleukin 6 Receptor (IL6R) using HepaRG (AID 2283510)
Method in brief: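 Concentration-response in human liver HepaRG cells: eight concentrations from 100 uM downward by half-logs, 48 h exposure, 0.5% DMSO vehicle. IL6R mRNA change measured by qRT-PCR and fitted in both directions relative to vehicle.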

[16] = read-out: Potassium channel subfamily K member 1 (KCNK1), KCNK1 (gene 3775); assay: LTEA_HepaRG_KCNK1: Life Technologies and Expression Analysis (LTEA) Assay for Potassium channel subfamily K member 1 (KCNK1) using HepaRG (AID 2283511)
Method in brief: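 Differentiated human HepaRG cells in serum-free induction medium were exposed in duplicate for 48 h to 8 half-log concentrations up to 100 uM in 0.5% DMSO. KCNK1 mRNA was measured by TaqMan qRT-PCR, normalized to ACTB, GAPDH and POLR2A, and fitted bidirectionally versus DMSO.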

[17] = read-out: Keratin 19 (KRT19), KRT19 (gene 3880); assay: LTEA_HepaRG_KRT19: Life Technologies and Expression Analysis (LTEA) Assay for Keratin 19 (KRT19) using HepaRG (AID 2283512)
Method in brief: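 Differentiated HepaRG cells in serum-free induction medium, exposed 48 h in duplicate to 8 half-log concentrations up to 100 uM in 0.5% DMSO. KRT19 mRNA by qRT-PCR, normalized to ACTB, GAPDH, POLR2A; bidirectional fit vs DMSO.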

[18] = read-out: Intercellular Adhesion Molecule 1 (ICAM1), ICAM1 (gene 3383); assay: LTEA_HepaRG_ICAM1: Life Technologies and Expression Analysis (LTEA) Assay for Intercellular Adhesion Molecule 1 (ICAM1) using HepaRG (AID 2283507)
Method in brief: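 Differentiated human HepaRG cells in serum-free induction medium exposed 48 h in duplicate to 8 half-log concentrations (top 100 uM, 0.5% DMSO). ICAM1 mRNA quantified by TaqMan qRT-PCR, normalized to ACTB, GAPDH and POLR2A; bidirectional fitting versus DMSO.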

Measured: AC50

Sequence of Hypoxia-inducible factor 1-alpha (Homo sapiens) (Q16665 whole entry, looked up): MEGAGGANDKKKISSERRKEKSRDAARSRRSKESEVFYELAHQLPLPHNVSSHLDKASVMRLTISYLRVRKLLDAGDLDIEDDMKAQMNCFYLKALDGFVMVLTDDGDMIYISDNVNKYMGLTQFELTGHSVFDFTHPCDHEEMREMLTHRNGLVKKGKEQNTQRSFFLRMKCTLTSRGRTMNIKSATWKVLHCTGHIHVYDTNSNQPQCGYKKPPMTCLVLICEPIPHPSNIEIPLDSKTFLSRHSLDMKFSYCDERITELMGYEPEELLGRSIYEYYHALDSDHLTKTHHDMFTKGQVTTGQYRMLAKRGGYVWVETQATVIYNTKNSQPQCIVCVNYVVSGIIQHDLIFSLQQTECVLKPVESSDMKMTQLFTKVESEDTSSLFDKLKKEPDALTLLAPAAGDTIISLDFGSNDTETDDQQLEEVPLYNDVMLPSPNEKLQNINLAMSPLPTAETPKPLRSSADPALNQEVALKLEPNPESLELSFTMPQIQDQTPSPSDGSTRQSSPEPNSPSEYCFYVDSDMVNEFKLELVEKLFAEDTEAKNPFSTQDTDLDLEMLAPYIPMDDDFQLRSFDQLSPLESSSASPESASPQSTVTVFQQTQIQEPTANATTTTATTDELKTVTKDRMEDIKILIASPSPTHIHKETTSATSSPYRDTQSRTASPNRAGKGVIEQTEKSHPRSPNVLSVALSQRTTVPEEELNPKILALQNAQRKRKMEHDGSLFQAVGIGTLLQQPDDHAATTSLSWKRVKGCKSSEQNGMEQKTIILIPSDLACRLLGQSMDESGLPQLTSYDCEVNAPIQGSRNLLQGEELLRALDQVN

CC(=O)OCC(COC(C)=O)OC(C)=O
inactive: [1] | [2] | [3] | [4] | [5] | [6] | [7] | [8] | [9] | [10] | [11] | [12] | [13] | [14] | [15] | [16] | [17]

COc1ccc(OC(F)(F)F)cc1CN[C@H]1CCCN[C@H]1c1ccccc1
inactive: [5] | [6] | [7] | [9] | [11] | [12] | [15] | [17]
active: [1] 77.9 µM | [2] 15.8 µM | [3] 5.08 µM | [4] 90.1 µM | [8] 73.3 µM | [10] 78.8 µM | [18] 75.7 µM | [13] 71.7 µM | [14] 82.9 µM | [16] 79.1 µM

CCCCCCC(C=O)=Cc1ccccc1
inactive: [1] | [2] | [3] | [4] | [5] | [7] | [8] | [9] | [10] | [11] | [12] | [18] | [13] | [14] | [15] | [16] | [17]

Oc1ccc(O)cc1
inactive: [1] | [2] | [3] | [4] | [5] | [7] | [8] | [10] | [11] | [12] | [13] | [14] | [15] | [16] | [17]
